Measured values taken from PubChem BioAssay (NCI).
About 79,000 compounds went through this panel and 15% of them were active in at least one assay; those are over-represented in the sample as a whole. A number with no mark means an inactive call. Activity calls are given as the source filed them. Cut-off read from the data, not from the text of the source: active = growth inhibition above about 70%; inactive = the rest.

Experiment: NCI Yeast Anticancer Drug Screen. Data for the wt1 strain (AID 149);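 note: 0% = growth of vehicle-treated wt1 cultures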
Details: S. cerevisiae wt1 strain (SPY 50644) growth inhibition, active compounds read high
Description: Growth inhibition of yeast strains with defined genetic alterations is measured as a screen for potential anti-cancer activity. Selected strains with alterations in DNA damage repair or cell cycle control were exposed to compounds and growth inhibition was measured relative to vehicle treated controls. The strain used in this assay is wt1

Row | SMILES | growth inhibition (at 1.2 µM) | growth inhibition (at 3.7 µM) | growth inhibition (at 11.0 µM) | growth inhibition (at 33.0 µM) | growth inhibition (at 100.0 µM)
1 | CC(=O)Oc1ccc(N2C(=O)C3c4[nH]c5ccccc5c4C4CCC(C(C)(C)C)CC4C3C2=O)cc1 (stereo not given) | 15% | 64% | 98% (active) | 95% (active) | 95% (active)
2 | NC(N)=NCCCS(=O)(=O)Nc1ccc(Nc2c3ccccc3nc3cc([N+](=O)[O-])ccc23)cc1 | -20% | -18% | -26% | -15% | 42%
3 | COc1ccc(C(C#N)=C2C=CC(=NO)C=C2)cc1 | -1% | -2% | 14% | 96% (active) | 97% (active)
4 | Cc1cccc(/C=N\NC(=S)N2CCCCC2)n1 | -5% | 92% (active) | 99% (active) | 99% (active) | 99% (active)
5 | S=C(S)NCC1CCC(CNC(=S)S)CC1 (stereo not given) | -11% | -5% | -5% | 20% | 77% (active)
6 | Oc1ccc(C=Nc2ccccc2O)cc1 | 28% | 28% | 25% | 27% | 39%
7 | O=C1C=CC(=O)N1c1ccc(N2C(=O)C=CC2=O)cc1 | 33% | 95% (active) | 100% (active) | 100% (active) | 98% (active)
8 | Cc1cc(Cl)nc2nc(Cl)c(N)cc12 | -16% | -7% | -2% | 2% | 27%
